Assay outcomes from PubChem BioAssay.
This is a sample that favours compounds with a hit; in the whole collection about 2.3% have one here.
SENP8 block-1 = SENP8 protease inhibition. purified SENP8, Z-RLRGG-aminoluciferin cleavage, luminescence. 330,000 tested, 1.2% active. inhibition, % at 10 µM. Q96LD8; in the data active = inhibition above about 50%
Target sequence (Q96LD8 whole entry, looked up): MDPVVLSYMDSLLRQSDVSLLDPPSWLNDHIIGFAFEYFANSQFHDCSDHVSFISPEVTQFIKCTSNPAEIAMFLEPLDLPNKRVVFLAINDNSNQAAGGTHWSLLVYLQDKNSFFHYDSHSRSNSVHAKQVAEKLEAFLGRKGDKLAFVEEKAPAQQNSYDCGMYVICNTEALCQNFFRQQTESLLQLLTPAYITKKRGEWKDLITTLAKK
HSP90 refold inh = blocks HSP90-mediated luciferase refolding in reticulocyte lysate; 290,000 tested, 0.91% active; Rabbit reticulocyte lysate, luciferase refolding luminescence, 3 h; AID 1789; inhibition, % at 5.6 µM;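 active = inhibition above the screen-wide mean plus 3 SD, computed separately per campaign, cut at about 16% in these data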;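 note: inhibitors lower the luminescence because luciferase stays unfolded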
SENP7 inh = SENP7 protease inhibition | 330,000 tested, 1.5% active | Q9BQF6 | recombinant SENP7, Z-RLRGG-aminoluciferin luminescence, 40 min | inhibition, % at 5 µM;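 active = inhibition above about 50% at the single test dose, limit read from the data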
SENP6 block = SENP6 protease inhibition; Recombinant SENP6 catalytic domain, aminoluciferin luminescence; inhibition, % at 10 µM; 330,000 tested, 1.8% active; AID 2599;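 active = inhibition above about 50% at the single tested dose, limit read from the data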
Target sequence (Q9GZR1 628-1112 limits assumed): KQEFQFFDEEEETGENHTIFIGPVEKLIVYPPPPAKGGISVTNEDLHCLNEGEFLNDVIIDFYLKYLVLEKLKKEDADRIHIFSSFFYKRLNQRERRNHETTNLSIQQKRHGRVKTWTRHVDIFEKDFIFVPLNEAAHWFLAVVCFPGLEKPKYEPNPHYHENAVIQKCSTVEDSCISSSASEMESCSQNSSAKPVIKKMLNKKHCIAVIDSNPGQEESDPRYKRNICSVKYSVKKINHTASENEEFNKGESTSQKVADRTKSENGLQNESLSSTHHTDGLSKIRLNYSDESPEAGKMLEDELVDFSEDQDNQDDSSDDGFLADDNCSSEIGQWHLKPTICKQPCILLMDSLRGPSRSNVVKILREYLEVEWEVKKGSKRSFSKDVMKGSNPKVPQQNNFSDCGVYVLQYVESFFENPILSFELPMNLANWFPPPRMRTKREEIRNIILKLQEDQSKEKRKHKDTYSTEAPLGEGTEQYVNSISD
SENP8 block-2 = blocks human SENP8 cleavage of Nedd8 substrate. Q96LD8. inhibition, % at 20 µM. recombinant SENP8, Nedd8 substrate fluorescence. 360,000 tested, 0.64% active; in the data active = inhibition mostly above about 40%, no sharp cut-off; inactive = mostly below about 27%
LGR2 antag = blocks bursicon-induced cAMP signaling via Drosophila LGR2; HEK293 LGR2, CRE-luciferase, bursicon-stimulated, 4 h; 380,000 tested, 0.35% active; inhibition, % at 9.99 µM; AID 720647;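 active = drop in luminescence signal, shown as inhibition above about 50% in the replicate tests, limit read from the data, passing the limit was not always enough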;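 note: agonist challenge used bursicon conditioned medium at about half maximal strength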
SENP8 conf = confirmation of human SENP8 protease inhibitors; shares compounds with SENP7 inh; inhibition, % at 12.5 µM; AID 488912; 6,200 tested, 40% active; Recombinant SENP8, Z-RLRGG-aminoluciferin luminescence, 60 min;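 active = mean inhibition across replicates above about 50%, limit read from the data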
SENP6 conf = human SENP6 inhibition, confirmed | shares compounds with SENP7 inh | recombinant SENP6, Z-RLRGG-aminoluciferin luminescence | inhibition, % at 12.5 µM | 6,200 tested, 58% active | AID 488915
SENP7 confirm = human SENP7 inhibition, confirmed | recombinant SENP7, Z-RLRGG-aminoluciferin luminescence, 40 min | inhibition, % at 12.5 µM | 6,200 tested, 69% active | shares compounds with SENP7 inh | AID 488917
Casp3 SENP sel = inhibits human caspase-3 in SENP selectivity test; AID 488918; inhibition, % at 12.5 µM; shares compounds with SENP7 inh; purified caspase-3, Z-DEVD-aminoluciferin luminescence, 60 min; 6,200 tested, 60% active;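 active = mean inhibition above about 50%, limit read from the data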
Luc interf = interferes with luciferase luminescence in SENP counter-screen; inhibition, % at 12.5 µM; shares compounds with SENP7 inh; AID 488919; Pre-incubated SENP8/Z-RLRGG-aminoluciferin, luciferase luminescence interference; 6,200 tested, 39% active;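 active = mean inhibition above about 50% when retested at one dose, limit read from the data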
Hits are given with their value; n = inactive; u = inconclusive; x = no result shown.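 Rule for the calls, unless noted: active = mean inhibition above about 50% in the one-dose retest (limit read from the data); inactive = the rest.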

SMILES | SENP8 block-1 | HSP90 refold inh | SENP7 inh | SENP6 block | SENP8 block-2 | LGR2 antag | SENP8 conf | SENP6 conf | SENP7 confirm | Casp3 SENP sel | Luc interf
COc1ncnc2sc(-c3ccccc3)cc12 | 97 | n | 99 | 93 | n | x | 96 | 95 | 100 | 95 | 92
CCn1c(N)nc2c1c(=O)n(C)c(=O)n2C | n | n | n | n | n | n | x | x | x | x | x
COc1ccc(C2c3ccc(O)cc3Oc3ncn4nc(-c5ccccn5)nc4c32)cc1OC (stereo not drawn) | n | n | n | n | n | n | x | x | x | x | x
O=C(Nc1cccc(Cl)c1)c1cc(-c2ccco2)on1 | 78 | n | 87 | 83 | n | n | n | 81 | 97 | 77 | n
Cc1ccc(-c2noc(CSc3ccccc3)n2)cc1 | n | n | 52 | 76 | n | x | 51 | 60 | 81 | n | n
CCCNC(=O)C[C@@H]1C[C@H]2c3cc(NC(=O)C4CCC4)ccc3O[C@H]2[C@H](CO)O1 | x | x | x | x | x | n | x | x | x | x | x
CCc1ccc(-c2nc(CCl)cs2)cc1 | 56.1 | n | 64.1 | 73.7 | n | n | n | 84.4 | 96.1 | 68.6 | n
COc1cccc(NC(=O)N[C@H]2C=C[C@H](CC(=O)N3CCN(C)CC3)O[C@@H]2CO)c1 | x | x | x | x | x | n | x | x | x | x | x
Clc1ccc(-c2nnc(-c3ccccc3)o2)c(Cl)c1 | 90.2 | n | 97.0 | 96.0 | n | x | 84.8 | 86.6 | 94.9 | 87.5 | n
Cc1[nH]n(-c2ccc([N+](=O)[O-])cc2)c(=O)c1/C=N/N1CCOCC1 | n | n | 57.6 | 78.4 | n | n | n | n | n | n | n
CN(C)CCCN(C(=O)COc1ccc(Cl)cc1)c1nc2ccc(F)cc2s1 | n | n | n | 55 | n | n | n | n | n | n | n
CC(C)(C)c1ccc(OCc2nc(-c3ccccn3)no2)c(Br)c1 | n | n | n | 59 | n | x | n | 57 | 74 | n | n
Cn1c2ccccc2c2cc(/C=N/NC(=O)c3ccc(O)cc3O)ccc21 | n | n | n | n | n | x | x | x | x | x | x
COc1ccc(CN=C(C)c2c(C(F)(F)F)[nH]n(-c3nc4ccccc4s3)c2=O)cc1 | n | n | 91 | 85 | n | x | n | n | n | 50 | 54
COc1ccc(C2c3ccc(O)cc3Oc3ncn4nc(-c5ccncc5)nc4c32)cc1OC (stereo not drawn) | n | n | n | 67.0 | n | n | n | n | n | n | n
Cc1ccc(S(=O)(=O)/N=C(/c2ccccc2)N2CCOCC2)c(C)c1 | n | n | n | n | n | n | x | x | x | x | x
O=C(Nc1nnc(CCc2ccccc2)s1)c1ccccc1F | n | n | n | 51 | n | n | n | n | 58 | n | n
Cc1ccc(-n2c(C)cc(C(=O)COC(=O)c3c(C)noc3C)c2C)cc1 | n | n | 52 | 68 | n | x | 52 | 58 | 82 | 59 | n
N#Cc1c(Nc2ccc(Cl)cc2)s[nH]c1=O | n | n | n | 58.6 | n | x | 56.0 | n | 84.7 | 68.7 | n
COc1ccc(/C(C)=N/OCC(=O)Nc2nc3ccccc3s2)cc1OC | n | n | n | 53 | n | n | n | n | 64 | n | n
C[C@H](CO)N1C[C@H](C)[C@H](CN(C)CC2CCCCC2)OCCCC[C@H](C)Oc2ccc(NC(=O)Nc3ccccc3)cc2C1=O | x | x | x | x | x | n | x | x | x | x | x
COc1ccc2c3c([nH]c2c1)[C@@H](CO)N(C(=O)Cc1ccccc1)CC31CN(C(=O)Nc2ccccc2F)C1 | x | x | x | x | x | n | x | x | x | x | x
CS/C(N)=N/N=C/c1cc(C)ccc1O | 54 | n | 63 | n | n | n | n | 60 | 85 | 64 | 66
C/C(=N/NC(=O)c1ccc(Br)o1)c1cccs1 | n | n | n | n | n | n | x | x | x | x | x
CCc1ccc(NC(=O)c2ccc3ncsc3c2)cc1 | x | n | x | x | x | x | x | x | x | x | x
SMILES | SENP8 block-1 | HSP90 refold inh | SENP7 inh | SENP6 block | SENP8 block-2 | LGR2 antag | SENP8 conf | SENP6 conf | SENP7 confirm | Casp3 SENP sel | Luc interf
COc1ccc(-c2nnc(SCC(=O)c3cccs3)o2)cc1 | n | n | 56 | n | n | x | n | n | 83 | 55 | n
C[C@@H]1CN([C@@H](C)CO)C(=O)c2cc(-c3cccc(C#N)c3)cnc2O[C@@H]1CN(C)C(=O)C1CC1 | x | x | x | x | x | n | x | x | x | x | x
CC(=O)c1cccc(N/C=C\C(=O)c2ccc(C)cc2)c1 | x | n | x | x | n | u | x | x | x | x | x
O=C(c1cc2c(ccc3ccccc32)o1)N1CCCCC1 | 84 | n | 91 | 93 | n | n | 90 | 90 | 99 | 86 | 89
Nc1ccc(N(CCO)CCO)cc1 | n | n | n | 57 | 65 | n | n | n | n | n | n
CC1CCN(c2ccc(/C=C(\C#N)c3nn(-c4ccccc4)c(N)c3C#N)cc2[N+](=O)[O-])CC1 | n | n | n | n | n | n | x | x | x | x | x
CC(=O)Nc1ccc(SCC(=O)c2cc(C)n(Cc3cccs3)c2C)cc1 | n | n | n | n | n | x | x | x | x | x | x
C[C@H](CO)N1C[C@H](C)[C@H](CN(C)C(=O)C2CC2)OCc2ccccc2-c2c(n(C)c3ccccc23)C1=O | x | x | x | x | x | n | x | x | x | x | x
CCCNC(=O)C[C@H]1CC[C@H]2[C@@H](COc3ccc(NC(=O)Cc4cccs4)cc3C(=O)N2C)O1 | x | x | x | x | x | n | x | x | x | x | x
CC(C)NC(=O)NCC[C@@H]1CC[C@H](NC(=O)Nc2ccccc2)[C@H](CO)O1 | x | x | x | x | x | n | x | x | x | x | x
CCCCc1ccc(-c2ccc(Br)cc2O)nc1 | n | n | 68 | n | n | x | n | n | n | n | n
O=C(CC1CC1)Nc1ccc2c(c1)[C@H]1C[C@@H](CC(=O)N3CCCCC3)O[C@H](CO)[C@H]1O2 | x | x | x | x | x | n | x | x | x | x | x
O=C1C(NS(=O)(=O)c2cccs2)=C(N2CCN(Cc3ccccc3)CC2)C(=O)c2ccccc21 | n | n | n | n | n | n | x | x | x | x | x
CS(=O)(=O)c1ccc2nc(NC(=O)c3cc([N+](=O)[O-])cc([N+](=O)[O-])c3)sc2c1 | n | n | n | n | n | n | x | x | x | x | x
Cc1ccc2cc(C(c3nnnn3CC3CCCO3)N3CCc4ccccc4C3)c(=O)[nH]c2c1 (stereo not drawn) | 74 | n | 86 | n | n | x | n | n | n | n | n
Cc1[nH]n(-c2cccc([N+](=O)[O-])c2)c(=O)c1-c1ccccc1 | n | n | n | n | n | n | x | x | x | x | x
C/C(=C\C(=O)c1ccc(C)cc1)Nc1cccc(O)c1 | 76 | n | n | 84 | n | x | 82 | 87 | 98 | 70 | 88
Fc1cc(F)c2nc(N3CCCCC3)sc2c1 | 61 | n | 75 | n | n | x | n | 75 | 95 | 72 | n
C[C@@H]1CN([C@H](C)CO)C(=O)c2cc(NC(=O)CCN3CCOCC3)ccc2O[C@@H]1CN(C)Cc1ccncc1 | x | x | x | x | x | n | x | x | x | x | x
O=C(Nc1nnc(CCc2ccccc2)s1)c1ccc(F)cc1 | n | n | n | n | n | n | x | x | x | x | x
COc1ccc2c3c(n(C)c2c1)[C@H](CO)N(C(=O)CC1CC1)CC31CCN(C(=O)NC(C)C)CC1 | x | x | x | x | x | n | x | x | x | x | x
CCCCC#Cc1ccc2c(c1)COc1c3ccccc3nn1-2 | 79 | x | 81 | 85 | n | x | n | n | n | 67 | n
